Where “and” joins values, the source holds several entries; their conditions need not be identical. Equal values may be shown once. The source holds several records for some structures; these can differ, active in one and inactive in another. Calls of active or inactive are those of the source.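 How the source made its calls, unless noted: active means normalized viability below 100% at a tested concentration; inactive means the rest.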
Tests used:
[1] = viability loss with induced miR-34 in A549 – imaging, A549 dox-inducible miR-34, nuclei and caspase counts, primary screen (AID 1347080;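 active means compounds whose cell count with miR-34 switched on is under 0.7 times the count with it off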); conditions: A549 miR-34 inducible, Hoechst nuclei count, 48 h
[2] = MELAS cybrid and Rieske KO viability enhancers – cell-based, MELAS cybrids, Rieske KO mouse fibroblasts, CellTiter-Glo, primary screen (AID 1508586;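 active means mean z-score across replicates of 1.96 or higher in either the MELAS or the Rieske mutant cell line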;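 further: z relative to plate mean and SD of compound and empty wells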); conditions: low glucose
[3] = drug combination growth inhibition, ovarian cancer – cell-based, oncology-focused library, rucaparib conditional, profiling panel (AID 1508598); conditions: patient-derived ovarian cancer cells, CellTiter-Glo viability, 144 h, stronger effect = lower value
[4] = stronger effect = lower value, cell number ratio, induced over uninduced
[5] = measured here: relative caspase fold change +Dox/-Dox
[6] = measured here: total cells with miR-34 induction, stronger effect = lower value
[7] = measured here: total cells without miR-34 induction
[8] = MELAS cybrid survival, CellTiter-Glo 48 h, stronger effect = higher value
[9] = Rieske KO mouse fibroblast survival, CellTiter-Glo 72 h
[10] = at 0.000305 µM, OCI-C5x cells, with rucaparib 10 µM, 100% = cells with rucaparib alone
[11] = at 0.000305 µM, OCI-C5x cells, without rucaparib
[12] = at 0.000305 µM, OCI-P5x cells, with rucaparib 20 µM, 100% = cells with rucaparib alone
[13] = at 0.000305 µM, OCI-P5x cells, without rucaparib
[14] = at 0.00122 µM, OCI-C5x cells, with rucaparib 10 µM, 100% = cells with rucaparib alone
[15] = at 0.00122 µM, OCI-C5x cells, without rucaparib
[16] = at 0.00122 µM, OCI-P5x cells, with rucaparib 20 µM, 100% = cells with rucaparib alone
[17] = at 0.00122 µM, OCI-P5x cells, without rucaparib
[18] = at 0.00488 µM, OCI-C5x cells, with rucaparib 10 µM, 100% = cells with rucaparib alone
[19] = at 0.00488 µM, OCI-C5x cells, without rucaparib
[20] = at 0.00488 µM, OCI-P5x cells, with rucaparib 20 µM, 100% = cells with rucaparib alone
[21] = at 0.00488 µM, OCI-P5x cells, without rucaparib
[22] = at 0.0195 µM, OCI-C5x cells, with rucaparib 10 µM, 100% = cells with rucaparib alone
[23] = at 0.0195 µM, OCI-C5x cells, without rucaparib
[24] = at 0.0195 µM, OCI-P5x cells, with rucaparib 20 µM, 100% = cells with rucaparib alone
[25] = at 0.0195 µM, OCI-P5x cells, without rucaparib
[26] = at 0.0781 µM, OCI-C5x cells, with rucaparib 10 µM, 100% = cells with rucaparib alone
[27] = at 0.0781 µM, OCI-C5x cells, without rucaparib
[28] = at 0.0781 µM, OCI-P5x cells, with rucaparib 20 µM, 100% = cells with rucaparib alone
[29] = at 0.0781 µM, OCI-P5x cells, without rucaparib
[30] = at 0.313 µM, OCI-C5x cells, with rucaparib 10 µM, 100% = cells with rucaparib alone
[31] = at 0.313 µM, OCI-C5x cells, without rucaparib
[32] = at 0.313 µM, OCI-P5x cells, with rucaparib 20 µM, 100% = cells with rucaparib alone
[33] = at 0.313 µM, OCI-P5x cells, without rucaparib
[34] = at 1.25 µM, OCI-C5x cells, with rucaparib 10 µM, 100% = cells with rucaparib alone
[35] = at 1.25 µM, OCI-C5x cells, without rucaparib
[36] = at 1.25 µM, OCI-P5x cells, with rucaparib 20 µM, 100% = cells with rucaparib alone
[37] = at 1.25 µM, OCI-P5x cells, without rucaparib
[38] = at 5 µM, OCI-C5x cells, with rucaparib 10 µM, 100% = cells with rucaparib alone
[39] = at 5 µM, OCI-C5x cells, without rucaparib
[40] = at 5 µM, OCI-P5x cells, with rucaparib 20 µM, 100% = cells with rucaparib alone
[41] = at 5 µM, OCI-P5x cells, without rucaparib

COc1cc(C(=O)NC2CCN(C)CC2)ccc1Nc1ncc2c(n1)N(C1CCCC1)CC(F)(F)C(=O)N2C
-2.73: z-score [2, 9]
inactive: fold change [1, 4] 1.05 | z-score [2, 8] -0.321 | viability [3, 10] 103% | viability [3, 15] 102% | viability [3, 18] 111% | viability [3, 19] 105%
0.442: fold change [1, 5]
1280: cell count [1, 7]
1340: cell count [1, 6]
active: viability [3, 11] 98.4% | viability [3, 12] 95.2% | viability [3, 13] 86.9% | viability [3, 14] 97.8% | viability [3, 16] 99.5% | viability [3, 17] 93.6% | viability [3, 20] 89.4% | viability [3, 21] 69.2% | viability [3, 22] 73.1% | viability [3, 23] 61.3% | viability [3, 24] 68.6% | viability [3, 25] 21.8% | viability [3, 26] 64% | viability [3, 27] 42.6% | viability [3, 28] 63% | viability [3, 29] 15.8% | viability [3, 30] 39.9% | viability [3, 31] 27.3% | viability [3, 32] 70.3% | viability [3, 33] 15.5% | viability [3, 34] 31% | viability [3, 35] 19.6% | viability [3, 36] 66.4% | viability [3, 37] 17.5% | viability [3, 38] 25.7% | viability [3, 39] 19.7% | viability [3, 40] 53.1% | viability [3, 41] 17.9%

CC(=Cc1ccc(C(=O)O)cc1)c1ccc2c(c1)C(C)(C)CCC2(C)C
0.781: fold change [1, 5]
-0.2: z-score [2, 9]
8250: cell count [1, 6]
inactive: fold change [1, 4] 0.986 | z-score [2, 8] -0.023
8370: cell count [1, 7]

CCc1c2c(nc3ccc(OC(=O)N4CCC(N5CCCCC5)CC4)cc13)-c1cc3c(c(=O)n1C2)COC(=O)[C@@]3(O)CC
2030: cell count [1, 7]
1.54: fold change [1, 5]
-0.798: z-score [2, 9]
2060: cell count [1, 6]
inactive: fold change [1, 4] 1.02 | z-score [2, 8] 0.2 | viability [3, 10] 115% | viability [3, 11] 112% | viability [3, 12] 119% | viability [3, 13] 112% | viability [3, 14] 114% | viability [3, 15] 118% | viability [3, 16] 112% | viability [3, 17] 114% | viability [3, 18] 119% | viability [3, 19] 118% | viability [3, 20] 106% | viability [3, 21] 107% | viability [3, 22] 117% | viability [3, 23] 110% | viability [3, 24] 108% | viability [3, 25] 103% | viability [3, 26] 112% | viability [3, 27] 106% | viability [3, 28] 104% | viability [3, 29] 106%
active: viability [3, 30] 83.7% | viability [3, 31] 99.6% | viability [3, 32] 88.2% | viability [3, 33] 88.7% | viability [3, 34] 64.4% | viability [3, 35] 62.8% | viability [3, 36] 48.7% | viability [3, 37] 37.8% | viability [3, 38] 35.7% | viability [3, 39] 29.9% | viability [3, 40] 23.9% | viability [3, 41] 13.4%

CCCc1ccc(OCC(=O)N(Cc2nc(-c3cccnc3)no2)C(C)C)cc1
0.57: fold change [1, 5]
6670: cell count [1, 6]
inactive: fold change [1, 4] 0.834 | z-score [2, 8] -0.333 | viability [3, 10] 116% | viability [3, 11] 115% | viability [3, 13] 106% | viability [3, 14] 125% | viability [3, 15] 122% | viability [3, 16] 102% | viability [3, 18] 129% | viability [3, 19] 104% | viability [3, 20] 105% | viability [3, 21] 101% | viability [3, 22] 118% | viability [3, 23] 110% | viability [3, 25] 102% | viability [3, 26] 134% | viability [3, 27] 114% | viability [3, 28] 104% | viability [3, 29] 103% | viability [3, 30] 120% | viability [3, 31] 110% | viability [3, 33] 101% | viability [3, 34] 115% | viability [3, 35] 112% | viability [3, 36] 103% | viability [3, 39] 111% | viability [3, 41] 100%
0.238: z-score [2, 9]
active: viability [3, 12] 98% | viability [3, 17] 98.6% | viability [3, 24] 97.5% | viability [3, 32] 98.3% | viability [3, 37] 96.3% | viability [3, 38] 99.7% | viability [3, 40] 93.2%
7990: cell count [1, 7]

COc1cc(Br)c(Nc2nc(-c3c(C)nc4ncccn34)cs2)c(Br)c1
active: viability [3, 12] 95.1% | viability [3, 13] 90.4% | viability [3, 16] 94.4% | viability [3, 17] 96.8% | viability [3, 21] 95.9% | viability [3, 29] 98.6% | viability [3, 36] 78.1% | viability [3, 37] 97.5% | viability [3, 40] 30.8% | viability [3, 41] 19%
2.29 (active) and 1.89 (inactive): z-score [2, 8]
0.545 and -1.29: z-score [2, 9]
0.552 and 0.466: fold change [1, 5]
1800 and 1730: cell count [1, 6]
1740 and 1960: cell count [1, 7]
inactive: fold change [1, 4] 1.04 and 0.88 | viability [3, 10] 125% | viability [3, 11] 110% | viability [3, 14] 131% | viability [3, 15] 111% | viability [3, 18] 131% | viability [3, 19] 109% | viability [3, 20] 100% | viability [3, 22] 135% | viability [3, 23] 110% | viability [3, 24] 101% | viability [3, 25] 102% | viability [3, 26] 136% | viability [3, 27] 111% | viability [3, 28] 101% | viability [3, 30] 118% | viability [3, 31] 108% | viability [3, 32] 100% | viability [3, 33] 100% | viability [3, 34] 122% | viability [3, 35] 115% | viability [3, 38] 129% | viability [3, 39] 140%

— PubChem BioAssay
